The source of these data is PubChem BioAssay (EPA / NIEHS).

As a reminder, the AC50 is the concentration giving half of the maximal activity seen.

Active and inactive are the calls of the source. How the source made its calls: active means hit-call score of the fitted dose curve at least 0.9, where 1 is the maximum; inactive means score below 0.9.

Read-out in the assay: Tumor necrosis factor receptor superfamily member 6 (Homo sapiens) (UniProt P25445)
The assay is described as follows: LTEA_HepaRG_FAS: Life Technologies and Expression Analysis (LTEA) Assay for Fas cell surface death receptor (FAS) using HepaRG (AID 2283447). The note with it: mRNA level, 48 h; actives raise or lower the signal. The procedure, abridged:
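Differentiated HepaRG cells in serum-free induction medium were exposed 48 h to 8 half-log concentrations up to 100 uM in 0.5% DMSO, in duplicate. FAS mRNA was measured by qRT-PCR normalised to ACTB, GAPDH and POLR2A; bidirectional fit versus DMSO.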
For the molecule `CCOC(=O)CC(SP(=O)(OC)OC)C(=O)OCC` (configuration not stated), the molecule was classed as inactive.

Turning to `COc1cc(OC)nc(Sc2cccc(Cl)c2C(=O)O)n1`, the molecule was classed as inactive.

On to `CCCOc1nn(C(=O)NS(=O)(=O)c2ccccc2C(=O)OC)c(=O)n1C`, for which the outcome was inactive.

Regarding `CCOP(=S)(OCC)SCCSCC`, the call was inactive.

Turning to `S=C1NCCN1`, the result was inactive.

In the case of `CON=C(C(=O)OC)c1ccccc1CON=C(C)c1cccc(C(F)(F)F)c1`, the molecule was classed as inactive.

`COP(=O)(OC)SCn1c(=O)oc2cc(Cl)cnc21`: the molecule was classed as inactive.

`O=[N+]([O-])c1cc(C(F)(F)F)c(Cl)c([N+](=O)[O-])c1Nc1ncc(C(F)(F)F)cc1Cl`: the molecule was classed as inactive.

Take `CCC(=O)Nc1ccc(Cl)c(Cl)c1`: the molecule was classed as inactive.

Take `Cc1ccn2nc(S(=O)(=O)Nc3c(F)cccc3F)nc2n1`: the call was inactive.

For the molecule `N#CSCSC#N`, the outcome was inactive.

Regarding `C=C(C)[C@H]1Cc2c(ccc3c2O[C@@H]2COc4cc(OC)c(OC)cc4[C@@H]2C3=O)O1`, the AC50 is 13.1 µM (active).

For `CC(C)=CC1C(C(=O)OCN2C(=O)C3=C(CCCC3)C2=O)C1(C)C` (configuration not stated), the molecule was called inactive.

For `CCC(=NOC/C=C/Cl)C1=C(O)CC(C2CCOCC2)CC1=O` (configuration not stated), the call was inactive.

`CC(=NC#N)N(C)Cc1ccc(Cl)nc1`: the molecule was called inactive.

For `CC(C)[C@H](C(=O)O[C@H](C#N)c1cccc(Oc2ccccc2)c1)c1ccc(Cl)cc1`, the call was inactive.

Regarding `CCOP(=O)(SC(C)CC)N1CCSC1=O` (configuration not stated), the call was inactive.
